Measurements reported in PubChem BioAssay (Tox21).
Values joined by “and” are separate entries in the source; they are usually repeats but may differ in a detail not shown here. Identical values can stand only once. Records with an inconclusive call do not appear. Where a call stands in place of a potency, no number is given. The source holds several records for some structures; these can differ, active in one and inactive in another. Active and inactive are the calls of the source. Calls come from the whole dose curve.

Each compound was assayed against Thyrotropin receptor (Homo sapiens) (UniProt P16473) (assay: qHTS assay to identify small molecule agonists of the thyroid stimulating hormone receptor (TSHR) signaling pathway (AID 1224843; note: nearly all actives have a fitted effect of over 45% in size)). Settings: TSHR-HEK293 cells, cAMP HTRF, agonist mode, 30 min; series mostly up to 92.4 µM.
Sequence of Thyrotropin receptor (Homo sapiens) (P16473 whole entry, looked up): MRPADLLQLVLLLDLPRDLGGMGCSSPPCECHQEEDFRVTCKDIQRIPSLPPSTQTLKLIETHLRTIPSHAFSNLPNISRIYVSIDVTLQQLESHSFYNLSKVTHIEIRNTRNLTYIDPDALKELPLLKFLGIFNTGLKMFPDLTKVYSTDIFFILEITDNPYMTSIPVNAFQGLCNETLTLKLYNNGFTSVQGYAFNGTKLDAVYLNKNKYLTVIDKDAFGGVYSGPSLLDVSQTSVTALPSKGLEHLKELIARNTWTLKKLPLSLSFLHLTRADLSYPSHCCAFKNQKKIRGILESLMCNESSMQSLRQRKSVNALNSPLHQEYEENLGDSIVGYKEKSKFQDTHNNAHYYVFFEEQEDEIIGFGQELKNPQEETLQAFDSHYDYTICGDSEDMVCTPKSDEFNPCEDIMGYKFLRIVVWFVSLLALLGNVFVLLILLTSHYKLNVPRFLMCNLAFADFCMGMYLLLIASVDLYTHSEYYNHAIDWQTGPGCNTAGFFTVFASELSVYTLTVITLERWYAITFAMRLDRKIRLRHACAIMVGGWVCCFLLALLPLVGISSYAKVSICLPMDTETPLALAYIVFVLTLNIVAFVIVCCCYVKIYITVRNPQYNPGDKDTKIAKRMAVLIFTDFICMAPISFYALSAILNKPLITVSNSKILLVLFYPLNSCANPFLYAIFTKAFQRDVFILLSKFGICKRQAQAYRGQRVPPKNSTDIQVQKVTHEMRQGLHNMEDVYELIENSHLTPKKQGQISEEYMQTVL
Text: National Center for Advancing Translational Sciences [NCATS]
NIH Chemical Genomics Center [NCGC]
U.S. Environmental Protection Agency [EPA]
National Institutes of Environmental Health Sciences [NIEHS]
National Toxicology Program [NTP]
U.S. Food and Drug Administration [FDA]
TSHR is the receptor for thyrotropin (thyroid stimulating hormone or TSH), a member of the glycoprotein hormone family. TSH is released by the anterior pituitary gland and is the main regulator of thyroid gland growth and development. Upon binding circulating thyrotropin, a G-protein signal cascade activates adenylyl cyclase and […] cAMP concentration is increased. cAMP is a key second messenger involved extensively in cellular signal transduction pathways associated with the majority of G-protein coupled receptors (GPCRs). The activation of these GPCRs by neurotransmitters, lipids, nucleotides, peptides and hormones results in the activation or the inhibition of plasma membrane-bound adenylate cyclase through heterotrimeric G-proteins. A cell-based TSHR assay was used to screen the Tox21 10K library for compounds that can modulate TSHR in agonist mode.
Tox21 Assay Protocol Summary:
TSHR-Hek293 cells were dispensed at 800 cells/4uL/well in 1536-well white plates using a Multidrop dispenser. […] The plates were incubated at room temperature for 30 min. 2.5 ul/well of cAMP-d2 and 2.5ul/well of anti-cAMP-cryptate was added respectively into the assay plates using a Flying Reagent Dispenser. After 1 hr incubation at room temperature, the fluorescence intensity in the plates was measured using an Envision plate reader. Each test compound was measured at 15 concentrations and in triplicates.
Potency is the fitted concentration of half-maximal effect.

Compound	Potency
CCc1cc(C(C)(C)C)c(O)c(C(C)(C)C)c1	inactive
CCN(CC)c1ccc2c(C)cc(=O)oc2c1	inactive
CCCCC/C=C/CC1CC(=O)OC1=O (stereo not given)	inactive
O=Cc1ccc(Cl)cc1	inactive
CCCN[C@H]1CCc2nc(N)sc2C1	inactive
Cc1ccc(-c2cc(C(F)(F)F)nn2-c2ccc(S(N)(=O)=O)cc2)cc1	48.4 µM (active) and 34.4 µM (active) and inactive
C=CS(=O)(=O)O	inactive
Cc1cc(C2(c3cc(C)c(O)cc3C)OS(=O)(=O)c3ccccc32)c(C)cc1O	inactive
CCCCCCC(O)CCCCCCCCCCC(=O)O (stereo not given)	inactive
CC(=O)C1=C(C)[C@@H]2C[C@@]3(C1)[C@H](C)CC[C@H]3C2(C)C	inactive
CC(C)(O)CCC(C)(C)O	inactive
CC(C)(c1ccccc1)c1ccc(Nc2ccc(C(C)(C)c3ccccc3)cc2)cc1	inactive
O=C(Cl)c1cccc(C(=O)Cl)c1	inactive
O=C(Nc1ccccc1SSc1ccccc1NC(=O)c1ccccc1)c1ccccc1	inactive
CCC(C)(Oc1ccc(C2(c3ccc(OC(C)(CC)C(=O)O)cc3)CCCCC2)cc1)C(=O)O (stereo not given)	inactive
CC(=O)OCC1=C(C(=O)O)N2C(=O)[C@@H](NC(=O)Cc3cccs3)[C@H]2SC1	inactive
CC(=O)OCCOCCOCCOC(C)=O	6.77 µM (active) and inactive
COC(=O)[C@H]1[C@H]2C[C@@H]3c4[nH]c5cc(OC)ccc5c4CCN3C[C@H]2C[C@@H](OC(=O)c2cc(OC)c(OC)c(OC)c2)[C@@H]1OC	inactive
C[N+]1([O-])CCOCC1	inactive
O=C1Nc2ccccc2C1(c1ccc(O)cc1)c1ccc(O)cc1	inactive

Compound	Potency
c1cc(C(c2ccc(OCC3CO3)cc2)C(c2ccc(OCC3CO3)cc2)c2ccc(OCC3CO3)cc2)ccc1OCC1CO1 (stereo not given)	inactive
COC(c1ccccc1)(c1ccccc1)[C@H](Oc1nc(C)cc(C)n1)C(=O)O	inactive
CC1COc2c(N3CCN(C)CC3)c(F)cc3c(=O)c(C(=O)O)cn1c23 (stereo not given)	inactive
c1ccc2cc3c(ccc4ccccc43)cc2c1	inactive
CC[C@@H](N)CO	inactive
c1ccc2c(c1)CCCC2C1=NCCN1 (stereo not given)	inactive
COC(=O)/C=C/c1ccccc1	inactive
O	inactive
Cc1cc(OCCOCC[N+](C)(C)Cc2ccccc2)ccc1C(C)(C)CC(C)(C)C	27.1 µM (active) and 15 µM (active)
C#CC(C)(CC)OC(=O)c1ccccc1C(=O)O (stereo not given)	inactive
CNC1(C)C2CCC(C2)C1(C)C (stereo not given)	inactive
CC(C)(C)NCC(O)COc1ccccc1OCC1CCCO1 (stereo not given)	inactive
CC(C)CCOC(=O)c1ccc(N(C)C)cc1	inactive
CC1COC(=O)O1 (stereo not given)	inactive
CCn1cc(C(=O)O)c(=O)c2cc(F)c(N3CCNC(C)C3)c(F)c21 (stereo not given)	inactive
N[C@@H]1CONC1=O	inactive
CC[C@]1(O)C[C@@H]2CN(CCc3c([nH]c4ccccc34)[C@@](C(=O)OC)(c3cc4c(cc3OC)N(C)[C@H]3[C@@](O)(C(=O)OC)[C@H](OC(C)=O)[C@]5(CC)C=CCN6CC[C@]43[C@@H]65)C2)C1	inactive
Oc1c(Cl)cc(Cl)cc1Sc1cc(Cl)cc(Cl)c1O	inactive
C=C(C)C1CC=C(C)C(OC(C)=O)C1 (stereo not given)	inactive
Cc1cccc(O)c1C	inactive
